HEK293 cAMP cs: counter-screen for TSHR agonists: cAMP increase in parental HEK293. parental HEK293 CNG cAMP sensor, membrane potential fluorescence. Potency, µM (highest dose often 57.1 µM), for inactives: at the highest dose activation, usual class: activators. 73,000 compounds, 2.5% hits; note: % of control where 0% means no effect; nearly all actives have a fitted effect of over 55% in size
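Counterscreen for endogenous-receptor signalling: CNG-channel HEK 293 cells report cAMP rise by membrane depolarization. After 60 min dye equilibration with 100 uM RO 20-1724, compounds incubated 30 min before bottom-read fluorescence at 590 nm.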
TSHR agonist: activates the human thyroid stimulating hormone receptor; 73,000 compounds, 0.48% hits; AID 926; Potency, µM (doses to about 57.1 µM), inactives show at the highest dose activation, most hits filed as activators; P16473; HEK293-CNG-TSHR cells (CNG channel as cAMP sensor), membrane potential dye, cAMP; active = well fitted activation curve with a large enough effect in the main read-out, with a control signal flat, not every such curve was filed as active; inconclusive = small, poorly fitted or top-dose-only effect, or a change in a side signal; inactive = no such curve, though single readings can be large or run the other way; % of control where 0% means no effect;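 note: the control signal comes from parental cells without the receptor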
Target sequence (P16473 whole entry, looked up): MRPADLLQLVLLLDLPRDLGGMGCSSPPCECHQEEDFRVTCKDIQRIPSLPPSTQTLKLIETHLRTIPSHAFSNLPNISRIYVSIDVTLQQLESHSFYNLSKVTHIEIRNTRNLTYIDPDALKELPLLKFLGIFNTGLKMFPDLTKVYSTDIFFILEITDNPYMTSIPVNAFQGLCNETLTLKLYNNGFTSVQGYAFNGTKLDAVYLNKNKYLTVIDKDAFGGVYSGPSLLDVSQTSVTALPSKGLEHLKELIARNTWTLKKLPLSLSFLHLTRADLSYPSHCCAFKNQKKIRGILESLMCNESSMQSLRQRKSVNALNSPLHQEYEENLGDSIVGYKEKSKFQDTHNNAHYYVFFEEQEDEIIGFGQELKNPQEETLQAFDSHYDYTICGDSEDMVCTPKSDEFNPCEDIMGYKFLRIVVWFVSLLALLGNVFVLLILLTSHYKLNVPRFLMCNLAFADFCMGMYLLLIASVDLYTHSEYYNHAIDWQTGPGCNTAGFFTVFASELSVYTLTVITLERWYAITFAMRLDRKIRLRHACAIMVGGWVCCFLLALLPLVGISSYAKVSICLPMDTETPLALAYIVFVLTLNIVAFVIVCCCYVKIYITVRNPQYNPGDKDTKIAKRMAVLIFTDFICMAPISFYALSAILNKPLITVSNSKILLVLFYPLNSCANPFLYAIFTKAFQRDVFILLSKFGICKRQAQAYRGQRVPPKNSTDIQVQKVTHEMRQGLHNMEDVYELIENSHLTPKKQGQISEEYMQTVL
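HEK 293 cells stably expressing TSHR and a modified CNG channel, with CNG-only parental cells as counterscreen, were preloaded 60 min at room temperature with membrane potential dye containing 100 uM RO 20-1724. Compound exposure was 30 min, and depolarization was read as fluorescence at 590 nm.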
Imprint erasure: genomic imprint erasure induction | AID 1948 | 110,000 compounds, 0.02% hits | mouse ES Peg3-LacZ reporter, beta-gal luminescence, 40 h | Potency, µM (doses to about 60.7 µM), for the others: at the highest dose activity change, positive = activation, actives largely listed as activators
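Each well holds 300 Peg3LacZ-Neo (maternal) female ES cells incubated 40 h at 37C, 5% CO2. LacZ is measured by BetaGlo luminescence, with AC50 and maximum efficacy derived from dose-response curves.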
IkB signaling: IkB pathway inhibition in ABC-DLBCL cells; ABC-DLBCL IkBa-CBG/CBR dual luciferase ratio, 4 h; response scale: scaled: untreated 0%, proteasome inhibitor 100%; Potency, µM (top dose mostly 57.1 µM), inactives show at the highest dose IkBa stabilization activation; 110,000 compounds, 0.04% hits; AID 445; active = well fitted curve in the direction sought with a large enough effect in the signal ratio, not every such curve was filed as active; inconclusive = small, poorly fitted or top-dose-only effect, or a change in a side signal; the % refers to the signal ratio;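 note: the direction sought is a rising ratio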
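In this assay, an IκBα–CBG68 fusion accumulates when IKK-driven degradation is blocked; native CBR normalizes for cell number. OCI-Ly3 cells were treated 4 h with compound and doxycycline, then green and red light read after Chroma-Glo addition.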
p53ts 32C kill: cytotoxicity in p53ts cells at permissive temperature. Potency, µM (doses to about 46.1 µM), for inactives: at the highest dose activity change, negative = cytotoxicity, actives largely listed as cytotoxic. H1299-p53A138V at 32C, ATP luminescence viability, 24 h. AID 924. 130,000 compounds, 0.93% hits;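 note: 0% = DMSO and -100% = full killing by reference compound; nearly all actives have a fitted effect of over 55% in size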
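ATP-content luminescence (ATPlite) read-out after 24 h compound exposure at 32C in H1299-p53A138V cells (600/well). Tested up to 46 uM. Normalized to DMSO (0%) and 100 uM tamoxifen (100% killing); Hill-fit AC50.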
p53ts 39C kill: kills p53ts cells at the nonpermissive temperature | AID 902 | Potency, µM (top dose mostly 46.1 µM), for inactives: at the top dose activity change, negative = cell killing, hits mostly cytotoxic | 130,000 compounds, 1.5% hits | H1299-p53A138V viability at 39C, ATP luminescence, 24 h; note: % is set by controls: 0 for no effect and ±100 for the full control effect; nearly all actives have a fitted effect of over 55% in size
* marks the source's active call; other numbers are inactive results; ? = inconclusive; · = no result shown; [ ] = remark or other dose. The list is not random: actives were taken first. Their share in the collection is about 3.1%. Unless noted, calls come from the whole dose curve; as a rule, active = well fitted curve in the direction sought with a large enough effect; inconclusive = small, poorly fitted or top-dose-only effect, or another doubt; inactive = no such curve, though single readings can be large; an effect the other way counts as inactive or inconclusive. Potency is the fitted concentration of half-maximal effect.

SMILES	HEK293 cAMP cs	TSHR agonist	Imprint erasure	IkB signaling	p53ts 32C kill	p53ts 39C kill
O=C(c1ccco1)N1CCN(S(=O)(=O)c2ccc(S(=O)(=O)NC3CCCC3)cc2)CC1	?	?	-9.0%	0.2%	-1.7%	?
COc1ccc(CCNc2oc(COc3ccc(Cl)cc3)nc2C#N)cc1OC	·	·	-7.5%[10.9 µM]	?	22.4µM*	?
CCC(C(=O)Nc1ccc(C)c(C)c1)n1c(=O)c(C(F)(F)F)nc2ccccc21 (stereo not drawn)	·	·	7.2%[10.9 µM]	-1.2%	-1.2%	-0.8%
COC(=O)c1ccc(NC(=O)CCc2c(C)nn(-c3ccc(N4CCCCC4)nn3)c2C)cc1	·	·	-15.8%[10.9 µM]	?	?	?
[O-][N+]1=c2ccc(Nc3ccccc3)cc2=NC12CCCCC2	-65.0%	?	9.7%	?	5.01µM*	20µM*
O=S(=O)(c1ccccc1)N1CCC2(CCCN(c3ccccc3)C2)CC1	25.1µM*	?	·	-0.5%[11.4 µM]	-6.9%	-8.6%
CCCC(c1nnnn1C1CCCC1)N1CCN(c2ccccc2F)CC1 (stereo not drawn)	5.01µM*	?	-6.2%	1.5%	-2.7%	3.0%
CCN(CC)S(=O)(=O)c1ccc2c(c1)c(=O)c(C(=O)NCc1ccccc1)cn2C	·	·	11.6%[10.9 µM]	-0.5%	-12.2%	2.6%
Cc1cccc(OCC(=O)N(Cc2ccc(C(C)(C)C)cc2)Cc2ccco2)c1	·	·	11.1%[10.9 µM]	?	?	-30.0%
CCOC(=O)c1ccc(NC(=O)Cn2cc(C(=O)C3CC3)c3ccccc32)cc1	·	·	17.9%[10.9 µM]	-1.2%	-2.2%	19.7%
O=C(CN1CCN(CC(=O)Nc2ccccc2Cl)CC1)Nc1ccc2c(c1)OCCO2	12.0%	2.0%	-14.5%	-0.7%	-10.8%	-6.8%
COc1cccc(-c2nnc(SCC(=O)N3CCCCC3)o2)c1	·	·	-24.4%[10.9 µM]	2.0%	-0.5%	-10.7%
COc1ccc(Cn2ccn(Cc3cccc(Cl)c3)c(=O)c2=O)cc1	·	·	-5.5%[10.9 µM]	1.7%	-13.2%	?
Cc1ccc(-c2nc(=S)c3c(n2Cc2ccco2)CCCC3)cc1	2.51µM*	?	·	·	8.5%	-0.7%
CCN(CC)S(=O)(=O)c1ccc2c(c1)c(=O)c(C(=O)NCc1ccccc1Cl)cn2C	·	·	27.7%[10.9 µM]	?	?	6.31µM*
O=C(c1ccco1)N1CCN(S(=O)(=O)c2ccc(C3CCCCC3)cc2)CC1	25.1µM*	?	-15.2%	8.1%	-4.8%	-4.4%
COc1ccccc1S(=O)(=O)Cc1ccc(C(=O)N2CCN(c3cccc(Cl)c3)CC2)o1	5.01µM*	?	-21.5%	?	-18.1%	-10.0%
CCOc1ccc(NC(=O)CCc2c(C)nc3cc(-c4ccc(Cl)cc4)nn3c2C)cc1	·	·	-15.1%[10.9 µM]	?	-7.6%	-18.9%
Cc1ccc2[nH]c(=O)c(C(c3nnnn3C(C)(C)C)N(Cc3ccco3)CC3CCCO3)cc2c1 (stereo not drawn)	?	?	-15.3%	?	13.6%	-5.3%
CCOC(=O)Nc1ccc2c(c1)N(C(=O)N(C)C)c1ccccc1CC2	?	?	2.4%	0.1%	1.6%	5.9%
Cc1cc(O)c(C(C)(C)C)cc1Sc1cc(C(C)(C)C)c(O)cc1C	?	?	-28.0%	?	11.6%[1.84 µM]	15.8µM*
CCCn1c(-c2ccc(F)cc2)nc2c(NCCCN(CC)CC)nc(C)nc21	?	?	-6.9%	·	-6.9%	-7.6%
O=C(Nc1ccc(N2CCCC2)cc1)c1cccc(F)c1	?	?	-84.8%	?	7.94µM*	5.01µM*
Cc1ccc(Nc2nc3nonc3nc2Nc2cccc(C(F)(F)F)c2)cc1Cl	·	·	-29.8%[10.9 µM]	?	12.6µM*	10µM*
COCCNC(=O)C1CCN(C(=O)c2cc3sccc3n2Cc2ccc(Cl)cc2)CC1	·	·	-19.7%[10.9 µM]	?	24.7%	-18.3%
SMILES	HEK293 cAMP cs	TSHR agonist	Imprint erasure	IkB signaling	p53ts 32C kill	p53ts 39C kill
Cc1cnc(NC(=O)CSc2nnc(-c3ccccc3)o2)s1	14.0%	-0.2%	-59.3%	?	?	10µM*
O=C(CSc1nnc2[nH]c(=O)cc(-c3ccccc3)n12)Nc1ccc(F)cc1F	·	·	3.7%[10.9 µM]	5.9%	?	3.16µM*
COc1cccc(NC(=O)Nc2cc(-c3cn4cccnc4n3)ccc2C)c1	·	·	-2.7%[10.9 µM]	-1.8%	?	-20.9%
O=C1c2[nH]nc(-c3ccccc3O)c2C(c2ccc(Cl)cc2)N1CCc1ccccc1 (stereo not drawn)	·	·	9.3%[10.9 µM]	?	20µM*	?
CCCS(=O)(=O)c1ncc(Cl)c(C(=O)N(Cc2ccccc2)Cc2ccco2)n1	·	·	-37.7%[10.9 µM]	?	?	3.16µM*
O=C(CSc1ncnc2c1oc1ccccc12)N1CCCc2ccccc21	31.6µM*	?	-7.2%	?	7.6%	-0.4%
CC(=O)c1ccc(NC(=O)c2noc3c2CCCCC3)cc1	-2.2%	-5.3%	-15.9%	1.0%	-16.7%	-10.5%
Cc1cccc(C(OC(=O)c2ccco2)C(=O)NCc2ccccc2)n1 (stereo not drawn)	7.3%	-6.3%	24.5%	-0.2%	1.9%	-0.7%
Cc1ccc(NC(=O)Cn2c(=O)n(-c3ccccc3)c(=O)c3ccc(C(=O)NCc4ccc5c(c4)OCO5)cc32)c(C)c1	·	·	-8.7%[10.9 µM]	7.7%	?	7.94µM*
Cc1ccc(C)c(Nc2nn3c(=O)c4cc5c(cc4nc3s2)OCO5)c1	·	·	-5.1%[10.9 µM]	?	-16.5%	-4.8%
CC(C)(C)OC(=O)N1CCC(c2c(C(=O)NC3CCN(Cc4ccccc4)CC3)cnn2-c2cccc(F)c2)CC1	·	·	-6.2%[10.9 µM]	?	4.9%	?
[O-][n+]1onc2c1CCc1c-2nc(-c2ccccc2)n1OCc1ccccc1	12.6µM*	?	1.6%	-0.2%	8.1%	8.7%
Cc1c(Cl)ccc2sc(N3CCN(C(=O)CS(=O)(=O)c4ccccc4)CC3)nc12	·	·	-13.0%[10.9 µM]	?	7.4%	?
CCCNC(=O)Cn1nc(-c2ccc(C)cc2)c2cnc3ccc(CC)cc3c21	·	·	17.0%[10.9 µM]	-5.1%	8.4%	7.0%
CC(=O)Nc1ccc(C(=O)Nc2ccc(S(=O)(=O)NCC3CCCO3)cc2)cc1 (stereo not drawn)	6.7%	-5.9%	1.7%	2.4%	0.2%	1.3%
COc1ccccc1NC(=O)c1nc(SCc2ccc(F)cc2)ncc1Cl	·	·	-11.5%[10.9 µM]	0.0%	0.6%	-2.3%
Cc1ccc(C)c(NC(=O)Cc2coc3cc(C)cc(C)c23)c1	·	·	-58.8%[10.9 µM]	0.3%	-3.0%	-20.1%
Oc1cccc2ccc(Nc3ccccn3)nc12	-78.7%	?	·	·	15.8µM*	10µM*
CCOC(=O)Nc1ccc2c(c1)N(C(=O)N(CC)CC)c1ccccc1CC2	5.9%[11.4 µM]	3.16µM*	-12.1%	2.2%	4.6%	16.6%
